PubChem BioAssay (NCATS)
Records with an inconclusive call do not appear. Activity calls are given as the source filed them. Calls come from the whole dose curve; as a rule, active = well fitted cell-killing curve with a large enough effect; inconclusive = small, poorly fitted or top-dose-only effect, or effect the other way; inactive = flat fitted curve, though single readings scatter.

Legend:
Experiment in all cases: Primary qHTS to identify gynecologic anti-cancer compounds using libraries of approved drugs and bioactive compounds (AID 1345084); note: nearly all actives have a fitted effect of over 55% in size
Conditions in all cases: Gynecologic cancer cell panel viability, ATPlite luminescence, 48 h; series mostly up to 57.5 µM
[1] = tested on: SKOV3
In short: (§1)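 In this quantitative HTS, cell killing is estimated from loss of ATP-dependent luciferase light. Cells see five compound concentrations over a 48 h exposure.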

[2] = tested on: Tov-21-G
In short: as §1

[3] = tested on: Tov112D
In short: as §1
% is set by controls: 0 for no effect and ±100 for the full control effect.

CC(O)(CC(=O)O)CC(=O)O[C@@H]1[C@@H](O)[C@H](OCCc2ccccc2)O[C@H](CO)[C@H]1O (some centres undefined)
inactive: Potency [1] | Potency [2] | Potency [3]

O=C(O)c1n[nH]c2c1C[C@H]1C[C@@H]21
inactive: Potency [1] | Potency [2] | Potency [3]

COc1cc2c(cc1O)C1(Cc3ccc4c(c3C1=O)OCO4)N(C)CC2 (centres undefined)
inactive: Potency [1] | Potency [2] | Potency [3]

CC(=O)O[C@H]1[C@H](Oc2ccccc2COC(=O)C2(O)C=CCCC2=O)O[C@H](CO)[C@@H](O)[C@@H]1O (some centres undefined)
inactive: Potency [1] | Potency [2] | Potency [3]

CC1=C2C(=O)O[C@@H](c3ccoc3)[C@]2(C)CCC1
inactive: Potency [1] | Potency [2] | Potency [3]

C[C@]12CC[C@@H]3c4ccc(O[C@@H]5O[C@H](C(=O)O)[C@@H](O)[C@H](O)[C@H]5O)cc4CC[C@H]3[C@@H]1CCC2=O
inactive: Potency [1] | Potency [2] | Potency [3]

C=C1CC2C3(C)C(OC(C)=O)CC(=O)OC(C)(C)C3C(O)C(OC(C)=O)C2(C)C2C(=O)OC(C)C(=O)C12C (centres undefined)
inactive: Potency [1] | Potency [2] | Potency [3]

CC(C)(C)c1cc(CN2CCN(CC(O)c3ccc(Cl)cc3)CC2)cc(C(C)(C)C)c1O (centres undefined)
inactive: Potency [1] | Potency [2] | Potency [3]

COc1cc(C[C@H]2COC(=O)[C@@H]2Cc2ccc(O)c(OC)c2)ccc1O
inactive: Potency [1] | Potency [2] | Potency [3]

CC(=O)N[C@H]1CCN(c2ccc(C3=NOC(CN[S+](=O)([O-])C(C)C)C3)cc2F)C1 (some centres undefined)
inactive: Potency [1] | Potency [2] | Potency [3]

COc1c(C)c(OCC=C(C)C)cc2c1C(=O)NC2=O
inactive: Potency [1] | Potency [2] | Potency [3]

CC(CCC1(O)OC2CC3C4CCC5CC(O[C@@H]6O[C@H](CO)[C@@H](O)[C@H](O)[C@H]6O[C@@H]6OC[C@@H](O)[C@H](O)[C@H]6O)C(O)CC5(C)C4CCC3(C)C2C1C)CO[C@@H]1O[C@H](CO)[C@@H](O)[C@H](O)[C@H]1O (some centres undefined)
inactive: activity change, negative = cytotoxicity [1] 0% [at 11.6 µM] | activity change, negative = cytotoxicity [2] 0.148% [at 11.6 µM] | activity change, negative = cytotoxicity [3] 1.16% [at 11.6 µM]

CC1=CCC2C(C)(CO)CCCC2(C)C1CC12OC1C(O)C(CO)=CC2O (centres undefined)
inactive: Potency [1] | Potency [2] | Potency [3]

CC(=O)c1c(C)cc(O)cc1O[C@@H]1O[C@H](CO)[C@@H](O)[C@H](O)[C@H]1O
inactive: Potency [1] | Potency [2] | Potency [3]

COc1cc(C2c3cc(O)c(OC)cc3CC(CO)C2CO)ccc1O (centres undefined)
inactive: Potency [1] | Potency [2] | Potency [3]

CC(/C=C/C1(O)C(C)(C)CC(O)CC1(C)O)OC1OC(CO)C(O)C(O)C1O (centres undefined)
inactive: Potency [1] | Potency [2] | Potency [3]

C=CC(C)(C)C12CC3C(=O)NC(Cc4cnc[nH]4)C(=O)N3C1Nc1ccccc12 (centres undefined)
inactive: Potency [1] | Potency [2] | Potency [3]

CC(=O)OC[C@@]12[C@H](O)C[C@]3(C)C(=CCC4[C@@]5(C)CC[C@H](O[C@@H]6O[C@H](C(=O)O)[C@@H](O[C@@H]7O[C@H](CO)[C@@H](O)[C@H](O)[C@H]7O)[C@H](O)[C@H]6O[C@@H]6O[C@H](CO)[C@@H](O)[C@H](O)[C@H]6O)[C@](C)(CO)C5CC[C@]43C)[C@@H]1CC(C)(C)[C@@H](OC(C)=O)[C@@H]2O (some centres undefined)
inactive: activity change, negative = cytotoxicity [1] 8.16% [at 11.6 µM] | activity change, negative = cytotoxicity [2] 2.04% [at 11.6 µM] | activity change, negative = cytotoxicity [3] 1.86% [at 11.6 µM]

c1ccc(C(OC2CCN(CCCc3nn[nH]n3)CC2)c2ccccc2)cc1
inactive: Potency [1] | Potency [2] | Potency [3]

N#CCc1ccc(O)cc1O[C@@H]1O[C@H](CO)[C@@H](O)[C@H](O)[C@H]1O
inactive: Potency [1] | Potency [2] | Potency [3]

COc1cc(/C=C/C(=O)OC2[C@H](O)CC(O)(C(=O)O)C[C@H]2O)ccc1O (some centres undefined)
inactive: Potency [1] | Potency [2] | Potency [3]

COc1cc(/C=C/C(=O)O[C@H]2[C@H](OC(=O)/C=C/c3cc(OC)c(O)c(OC)c3)O[C@H](CO[C@@H]3O[C@H](CO)[C@@H](O)[C@H](O)[C@H]3O)[C@@H](O)[C@@H]2O)ccc1O
inactive: Potency [1] | Potency [2] | Potency [3]

COc1cc(CCc2ccccc2)c(C(=O)O)c2c1CC(C(C)(C)O)O2 (centres undefined)
inactive: Potency [1] | Potency [2] | Potency [3]

CCOc1nc2cccc(C(=O)O)c2n1Cc1ccc(-c2ccccc2-c2noc(=O)[nH]2)cc1
inactive: Potency [1] | Potency [2] | Potency [3]

CCC[C@@H]1C[C@@H](C(=O)N[C@@H]([C@H]2O[C@H](SC)[C@H](O)[C@@H](O)[C@@H]2O)[C@@H](C)O)N(C)C1
inactive: Potency [1] | Potency [2] | Potency [3]

O=C(O[C@H]1[C@@H]2C=CO[C@@H](O[C@@H]3O[C@H](CO)[C@@H](O)[C@H](O)[C@H]3O)[C@@H]2[C@@]2(CO)O[C@@H]12)c1ccc(O)c(O)c1
inactive: Potency [1] | Potency [2] | Potency [3]

CO[C@@H]1CC[C@H](OC[C@]2(COC(=O)c3ccc(C)[nH]3)[C@H](OC(C)=O)CC[C@@]3(C)[C@@H]4CC=C(C)[C@@H](C5=C(O)C(=O)OC5O)[C@]4(C)CC[C@@H]32)O[C@H]1C (some centres undefined)
inactive: Potency [1] | Potency [2] | Potency [3]

COc1cc(N2CCC(O)CC2)ccc1Nc1cc(Nc2ccccc2S(=O)(=O)C(C)C)c2cc[nH]c2n1
inactive: Potency [1] | Potency [2] | Potency [3]

CC(C)c1ccc(CC(=O)N2CCC[C@@H](c3cccc(OC(C)(C)C(=O)O)c3)C2)cc1
inactive: Potency [1] | Potency [2] | Potency [3]

C/C=C(\C)C(=O)O[C@H]1[C@H](O)[C@]2(COC(C)=O)[C@H](O)C[C@]3(C)C(=CCC4[C@@]5(C)CC[C@H](O[C@@H]6O[C@H](C(=O)O)[C@@H](O[C@@H]7O[C@H](CO)[C@@H](O)[C@H](O)[C@H]7O)[C@H](O)[C@H]6O[C@@H]6O[C@H](CO)[C@@H](O)[C@H](O)[C@H]6O)[C@](C)(CO)C5CC[C@]43C)[C@@H]2CC1(C)C (some centres undefined)
inactive: activity change, negative = cytotoxicity [1] 20.3% [at 11.6 µM] | activity change, negative = cytotoxicity [2] 0.503% [at 11.6 µM] | activity change, negative = cytotoxicity [3] 7.17% [at 11.6 µM]

CC(=O)NC(CCC(=O)O)C(=O)NCCc1ccc(O)cc1 (centres undefined)
inactive: Potency [1] | Potency [2] | Potency [3]

C=C1CCC2C(OC(=O)C2(O)COC(C)=O)C2C(=C)C(O)CC12 (centres undefined)
inactive: Potency [1] | Potency [2] | Potency [3]

CC(=O)O[C@H]1C[C@@H]2[C@]3(CC[C@]4(C)[C@@H](C5(C)CCC(C(C)(C)O)O5)[C@@H](O)C[C@@]24C)C[C@@]32CC[C@H](O[C@@H]3OC[C@@H](O)[C@H](O)[C@H]3O)C(C)(C)[C@H]12 (some centres undefined)
inactive: Potency [1] | Potency [2] | Potency [3]

C/C=C1/[C@H](O[C@@H]2O[C@H](CO)[C@@H](O)[C@H](O)[C@H]2O)OC=C(C(=O)OC)[C@H]1CC(=O)O[C@@H]1O[C@H](CO)[C@@H](O)[C@H](O)[C@H]1O
inactive: Potency [1] | Potency [2] | Potency [3]

COCCCNCC1COc2ccccc2O1 (centres undefined)
inactive: Potency [1] | Potency [2] | Potency [3]

CC(c1c[nH]c2ccccc12)C(O)C(=O)O (centres undefined)
inactive: Potency [1] | Potency [2] | Potency [3]

C[C@H]1[C@H](C)CC[C@]2(C(=O)O)CC[C@]3(C)C(=CC[C@@H]4[C@@]5(C)C[C@@H](O)[C@H](O)[C@@](C)(CO)[C@@H]5CC[C@]43C)[C@H]12
inactive: Potency [1] | Potency [2] | Potency [3]

C/C=C(\C)C(=O)O[C@H]1[C@@H](O[C@]2(COC(=O)CC(C)C)O[C@H](COC(=O)C(C)C)[C@@H](OC(C)=O)[C@@H]2O)O[C@H](COC(C)=O)[C@@H](O)[C@@H]1O
inactive: Potency [1] | Potency [2] | Potency [3]

CC1=C(CC(=O)O)c2cc(F)ccc2C1=Cc1ccc(S(C)(=O)=O)cc1
inactive: Potency [1] | Potency [2] | Potency [3]

C=C1C(=O)O[C@H]2[C@H]1[C@@H](OC(=O)C(C)CO)C[C@@]1(C)[C@H](O)CCC(=O)[C@H]21 (some centres undefined)
inactive: Potency [1] | Potency [2] | Potency [3]

CNC(=O)Nc1ccc(OC)c(NC(=O)NC(=O)c2cc(F)c(F)cc2Cl)c1
inactive: Potency [1] | Potency [2] | Potency [3]

COc1ccc(/C=C/C(=O)O[C@H]2[C@@H]3C=CO[C@@H](O[C@@H]4O[C@H](CO)[C@@H](O)[C@H](O)[C@H]4O)[C@@H]3[C@@]3(CO)O[C@@H]23)cc1O
inactive: Potency [1] | Potency [2] | Potency [3]

c1ccc(Cc2ncc3c(n2)CCNCC3)cc1
inactive: Potency [1] | Potency [2] | Potency [3]

C=CCc1ccc(O[C@@H]2O[C@H](CO[C@@H]3O[C@@H](C)[C@H](O)[C@@H](O)[C@H]3O)[C@@H](O)[C@H](O)[C@H]2O)cc1
inactive: Potency [1] | Potency [2] | Potency [3]

CCC(C)(O)C(O)C(=O)OCc1ccc(O[C@@H]2O[C@H](CO)[C@@H](O)[C@H](O)[C@H]2O)c(OC)c1 (some centres undefined)
inactive: Potency [1] | Potency [2] | Potency [3]

CC1(C)O[C@@]2(C)CC[C@@H]1C[C@@H]2OC1OC(CO)C(O)C(O)C1O (some centres undefined)
inactive: Potency [1] | Potency [2] | Potency [3]

CC(=O)OC[C@]1(O)[C@H]2[C@H](OC(=O)CC(C)C)OC=C(CO[C@@H]3O[C@H](CO)[C@@H](O)[C@H](O)[C@H]3O)[C@H]2C[C@@H]1O
inactive: Potency [1] | Potency [2] | Potency [3]

COc1cc(/C=C/C(=O)OC2CC3CCC2(C)C3(C)C)ccc1O (centres undefined)
inactive: Potency [1] | Potency [2] | Potency [3]

CC1(C)C(=O)N2c3ccccc3[C@]3(CC(n4cnc5ccccc5c4=O)C(=O)O3)[C@H]2N1O (some centres undefined)
inactive: Potency [1] | Potency [2] | Potency [3]

OC[C@H]1O[C@@H](Oc2ccc(O)c3cccc(O)c23)[C@H](O)[C@@H](O)[C@@H]1O
inactive: Potency [1] | Potency [2] | Potency [3]

OC[C@H]1O[C@@H](Oc2cc(O)cc(-c3cc4ccc(O)cc4o3)c2)[C@H](O)[C@@H](O)[C@@H]1O
inactive: Potency [1] | Potency [2] | Potency [3]

CC(C)NC[C@H](O)COc1ccc(CCOCC2CC2)cc1
inactive: Potency [1] | Potency [2] | Potency [3]

CO[C@H]1C=C2C(CC[C@H](O[C@@H]3O[C@H](CO)[C@@H](O)[C@@H](O)[C@H]3O)C2(C)C)[C@]2(C)CC[C@]3(C)C([C@H](C)C(O)C(C=C(C)C)O[C@@H]4O[C@H](CO)[C@@H](O)[C@@H](O)[C@H]4O)CC[C@@]3(C)C12 (some centres undefined)
inactive: activity change, negative = cytotoxicity [1] -12.6% [at 11.6 µM] | activity change, negative = cytotoxicity [2] 4% [at 11.6 µM] | activity change, negative = cytotoxicity [3] 2.11% [at 11.6 µM]
